Inconclusive results are not listed. The source made the active and inactive calls. How the source made its calls: active means hit-call score of the fitted dose curve at least 0.9, where 1 is the maximum; inconclusive means response in the unintended direction; inactive means score below 0.9.
System: not listed separately
Test: ATG_M_06_XSP2: Attagene TRANS-FACTORIAL Multi-Species (XSP2) HepG2 Assay for M06 Transcription Factor (Internal Marker) (AID 2283811);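 further: internal background marker reporter mRNA measured by RT-PCR and capillary electrophoresis; hits are increases in signal above the DMSO baseline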
In short: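 HepG2 cells transiently transfected with GAL4-UAS multi-reporter constructs, dosed 24 h with 3 nM 6-alpha-fluorotestosterone plus 1.5 nM norgestrel present to stimulate androgen receptor. Reporter mRNA quantified by RT-PCR, 6-FAM labelling, HpaI digestion and capillary electrophoresis; gain-of-signal fitted versus DMSO baseline.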

| SMILES | outcome |
| --- | --- |
| CC(=O)O[C@]1(C(C)=O)CC[C@H]2[C@@H]3C=C(Cl)C4=CC(=O)[C@@H]5C[C@@H]5[C@]4(C)[C@H]3CC[C@@]21C | inactive |
| CCN(CC)CCOc1ccc(C(=C(Cl)c2ccccc2)c2ccccc2)cc1 | inactive |
| Cc1c(C)c2c(c(C)c1O)CCC(C)(COc1ccc(CC3SC(=O)NC3=O)cc1)O2 (configuration not stated) | inactive |

Molecular target: zebrafish Estrogen Receptor (ER1), esr1 (gene 259252) (UniProt P57717)
Test: ATG_zfER1_XSP2: Attagene TRANS-FACTORIAL Multi-Species (XSP2) HepG2 Assay for zebrafish Estrogen Receptor (ER1) (AID 2283816)
In short: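 HepG2 cells transiently transfected with a GAL4-UAS reporter and a chimeric zebrafish ER1-Gal4 construct, dosed 24 h. Reporter mRNA quantified by RT-PCR, labelling, HpaI digestion and capillary electrophoresis, relative to DMSO.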

Chain of zebrafish Estrogen Receptor (ER1), esr1 (gene 259252) (P57717 whole entry, looked up): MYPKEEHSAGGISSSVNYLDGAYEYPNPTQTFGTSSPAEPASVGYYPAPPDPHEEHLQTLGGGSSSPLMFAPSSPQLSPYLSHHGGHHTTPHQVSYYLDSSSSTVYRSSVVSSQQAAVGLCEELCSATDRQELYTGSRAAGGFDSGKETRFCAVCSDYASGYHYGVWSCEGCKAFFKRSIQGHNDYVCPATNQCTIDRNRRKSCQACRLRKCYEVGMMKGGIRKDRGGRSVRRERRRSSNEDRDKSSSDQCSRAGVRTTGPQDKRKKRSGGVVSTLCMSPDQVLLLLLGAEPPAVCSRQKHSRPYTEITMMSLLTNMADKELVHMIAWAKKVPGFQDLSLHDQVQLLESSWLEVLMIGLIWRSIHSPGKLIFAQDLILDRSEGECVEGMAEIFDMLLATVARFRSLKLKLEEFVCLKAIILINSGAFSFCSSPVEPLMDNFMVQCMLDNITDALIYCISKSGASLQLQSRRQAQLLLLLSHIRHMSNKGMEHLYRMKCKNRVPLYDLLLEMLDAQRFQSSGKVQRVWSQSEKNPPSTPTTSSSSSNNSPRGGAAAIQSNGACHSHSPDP

| SMILES | outcome |
| --- | --- |
| CC(=O)O[C@]1(C(C)=O)CC[C@H]2[C@@H]3C=C(Cl)C4=CC(=O)[C@@H]5C[C@@H]5[C@]4(C)[C@H]3CC[C@@]21C | inactive |
| CCN(CC)CCOc1ccc(C(=C(Cl)c2ccccc2)c2ccccc2)cc1 | inactive |
| Cc1c(C)c2c(c(C)c1O)CCC(C)(COc1ccc(CC3SC(=O)NC3=O)cc1)O2 (configuration not stated) | inactive |
| CC(=O)[C@@]1(O)CC[C@H]2[C@@H]3CCC4=CC(=O)CC[C@]4(C)[C@H]3CC[C@@]21C | inactive |

Reference: PubChem BioAssay (EPA / NIEHS)
